The values that follow come from PubChem BioAssay.

SMILES strings stand for the structures. For part of these data: Potency and affinity values are given separately. Activity calls are given as the source filed them.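 The calls were made as follows, unless noted: active = fitted half-maximal concentration within 10 nM to 100 µM, steepness 0.5 to 2, significant signal drop, low assay interference; inactive = the rest.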

Assay [1] has as its target Cell division control protein 42 homolog (Homo sapiens) (UniProt P60953). The experiment in a line: activated mutant Cdc42 GTP-binding inhibitors, dose response, biochemical, multiplex bead flow cytometry, Bodipy-FL-GTP (AID 1333;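 active = fitted half-maximal concentration within the tested dose range, moderate curve steepness, a statistically real signal drop, and little compound fluorescence or tag-binding interference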).
For assay [2] the target is unchanged. The experiment in a line: wildtype Cdc42 GTP-binding inhibitors, dose response, biochemical, multiplex bead flow cytometry, Bodipy-FL-GTP (AID 1334;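 active = fitted half-maximal concentration within the tested range, moderate curve steepness, significant signal drop, and little compound fluorescence or bead-linkage interference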). Particulars: bead-based flow cytometry, Bodipy-FL-GTP binding to GST-Cdc42; at 100 µM (top of the series) unless noted. Background: Flow cytometry measures light scatter and fluorescence of single cells or particles in a stream.

Assay [3] concerns the target GTPase HRas (Homo sapiens) (UniProt P01112). The experiment in a line: inhibitors of GTP binding to wildtype Ras, dose response, biochemical, multiplex bead flow cytometry (AID 1335). Particulars: bead-based flow cytometry, Bodipy-GTP binding to GST-Ras; at 100 µM (top of the series) unless noted.
Assay [4] relates to Ras-related protein Rab-7a (dog), GTP binding. The experiment in a line: Rab7 GTP binding inhibitors, potency, dose response, biochemical, wildtype, multiplex bead flow cytometry (AID 1336; call rule not given here).
The target of assay [5] is Ras-related C3 botulinum toxin substrate 1 (Homo sapiens) (UniProt P63000). The experiment in a line: wildtype Rac1 GTP binding inhibitors, dose response, biochemical, multiplex bead flow cytometry (AID 1340;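 active = dose curve with midpoint inside tested range, moderate steepness, plateau gap beyond fit error, low compound glow and bead-link interference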). Particulars: GST-Rac1 beads, Bodipy-FL-GTP binding; at 100 µM (top of the series) unless noted.
For assay [6], the target named is GTPase HRas (Homo sapiens) (UniProt P01112). The experiment in a line: activated Ras mutant GTP binding inhibitors, dose response, biochemical, multiplex bead flow cytometry (AID 1341;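 active = dose-response curve with midpoint inside the tested range, moderate steepness, significant amplitude and little compound fluorescence or bead-attachment interference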;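 also: GST-tagged constitutively activated Ras mutant immobilized on beads and multiplexed with other GTPases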).
Chain of GTPase HRas (Homo sapiens) (P01112 whole entry, looked up): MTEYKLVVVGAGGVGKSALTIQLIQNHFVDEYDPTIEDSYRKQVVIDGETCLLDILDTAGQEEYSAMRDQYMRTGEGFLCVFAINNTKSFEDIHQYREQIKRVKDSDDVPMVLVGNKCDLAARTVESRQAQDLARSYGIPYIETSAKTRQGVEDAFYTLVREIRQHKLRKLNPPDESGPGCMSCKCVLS

Chain of Cell division control protein 42 homolog (Homo sapiens) (P60953 whole entry, looked up): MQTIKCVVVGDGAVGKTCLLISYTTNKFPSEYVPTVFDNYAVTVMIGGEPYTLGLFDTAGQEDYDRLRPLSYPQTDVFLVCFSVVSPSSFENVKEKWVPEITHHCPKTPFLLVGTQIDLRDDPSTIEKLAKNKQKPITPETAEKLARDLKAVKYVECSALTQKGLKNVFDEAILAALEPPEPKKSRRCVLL

Regarding `O=C(Nc1ccc(S(=O)(=O)N2CCCc3ccccc32)cc1)C1CCCO1` (stereo not given), the outcome in assay [1], in assay [4] and in assay [6] was inactive. Further, the fluorescence, percent of control (lower = inhibition) in assay [2] is 33.2%. In addition, the GTP binding, percent of control in assay [3] came out at 79.9%. The GTP binding signal, raw median fluorescence (lower = inhibition) (MCF (arbitrary fluorescence units)) in assay [5] worked out at 286.
For the compound `O=S(=O)(Nc1cc(Sc2ncn[nH]2)c(O)c2ccccc12)c1ccccc1`, the result in assay [1], in assay [4] and in assay [6] was inactive. For the same compound, the fluorescence, percent of control (lower = inhibition) in assay [2] was 31.4%. For the same compound, in assay [3], the GTP binding, percent of control is 71.9%. Besides, in assay [5], the GTP binding signal, raw median fluorescence (lower = inhibition) (MCF (arbitrary fluorescence units)) is 155.
Take `CNC(=O)C(C)NS(=O)(=O)c1ccc(F)cc1` (stereo not given): the compound was called inactive in assay [1], in assay [4] and in assay [6]. Further, the fluorescence, percent of control (lower = inhibition) in assay [2] was 50.9%. Also, the GTP binding, percent of control in assay [3] was found to be 66.5%. Further, the GTP binding signal, raw median fluorescence (lower = inhibition) (MCF (arbitrary fluorescence units)) in assay [5] was determined as 236.
Take `Cc1cc(-c2n[nH]c(=S)n2/N=C/c2cccc([N+](=O)[O-])c2)n[nH]1`: the compound was called inactive in assay [1], in assay [4] and in assay [6]. The fluorescence, percent of control (lower = inhibition) in assay [2] turned out to be 35%. Also, the GTP binding, percent of control in assay [3] was 51%. Also, the GTP binding signal, raw median fluorescence (lower = inhibition) (MCF (arbitrary fluorescence units)) in assay [5] was 102.
`O=S1(=O)N=C(N(CCO)/N=C/c2ccncc2)c2ccccc21`: the compound was called inactive in assay [1], in assay [4] and in assay [6]. Further, in assay [2], the fluorescence, percent of control (lower = inhibition) is 24.1%. Besides, the GTP binding, percent of control in assay [3] is 52.3%. The compound further had a GTP binding signal, raw median fluorescence (lower = inhibition) (MCF (arbitrary fluorescence units)) in assay [5] of 114.
Regarding `O=c1c2ccccc2nc2ccc(NCc3ccco3)nn12`, the compound was classed as inactive in assay [1], in assay [4] and in assay [6]. In addition, the fluorescence, percent of control (lower = inhibition) in assay [2] came out at 31.4%. The compound also yielded a GTP binding, percent of control in assay [3] of 71.8%. Moreover, in assay [5], the GTP binding signal, raw median fluorescence (lower = inhibition) (MCF (arbitrary fluorescence units)) is 196.
Regarding `COCCn1c(N)c(C(=O)Nc2sc3c(c2C(=O)OC)CCCC3)c2nc3ccccc3nc21`, the compound was classed as inactive in assay [1], in assay [4] and in assay [6]. Also, in assay [2], the fluorescence, percent of control (lower = inhibition) was 52%. Further, in assay [3], the GTP binding, percent of control worked out at 108%. This compound yielded a GTP binding signal, raw median fluorescence (lower = inhibition) (MCF (arbitrary fluorescence units)) in assay [5] of 120.
With `O=C(O)c1ccc(COc2ccc(F)cc2)o1`, the result in assay [1], in assay [4] and in assay [6] was inactive. For the same compound, in assay [2], the fluorescence, percent of control (lower = inhibition) is 61.2%. The GTP binding, percent of control in assay [3] was 87.5%. The same compound gave a GTP binding signal, raw median fluorescence (lower = inhibition) (MCF (arbitrary fluorescence units)) in assay [5] of 35.
On to `Cc1ccc(CN2CC34C=CC(C)(O3)C(C(=O)O)C4C2=O)cc1` (stereo not given), for which the compound was classed as inactive in assay [1], in assay [4] and in assay [6]. For the same compound, the fluorescence, percent of control (lower = inhibition) in assay [2] was found to be 60.3%. Besides, in assay [3], the GTP binding, percent of control came out at 87.8%. The same compound returned a GTP binding signal, raw median fluorescence (lower = inhibition) (MCF (arbitrary fluorescence units)) in assay [5] of 33.4.
Consider `O=C1/C(=C/c2ccc(N3CCOCC3)o2)SC(=Nc2ccccc2)N1CCc1c[nH]c2ccccc12`, for which the call in assay [1], in assay [4] and in assay [6] was inactive. Further, the fluorescence, percent of control (lower = inhibition) in assay [2] came out at 104%. For the same compound, in assay [3], the GTP binding, percent of control was found to be 114%. In assay [5], this compound returned a GTP binding signal, raw median fluorescence (lower = inhibition) (MCF (arbitrary fluorescence units)) of 242.
On to `CCOC(=O)Cn1nnnc1CN(Cc1cccs1)Cc1cc2cc(C)cc(C)c2[nH]c1=O`, for which the call in assay [1], in assay [4] and in assay [6] was inactive. In addition, in assay [2], the fluorescence, percent of control (lower = inhibition) was found to be 81.6%. In assay [3], this compound registered a GTP binding, percent of control of 161%. This compound registered a GTP binding signal, raw median fluorescence (lower = inhibition) (MCF (arbitrary fluorescence units)) in assay [5] of 171.
`CCCCCN1CC(O)=C(c2ccccc2)C1=N`: the compound was called inactive in assay [1], in assay [4] and in assay [6]. Further, in assay [2], the fluorescence, percent of control (lower = inhibition) stood at 82.3%. Also, in assay [3], the GTP binding, percent of control was found to be 158%. Further, the GTP binding signal, raw median fluorescence (lower = inhibition) (MCF (arbitrary fluorescence units)) in assay [5] turned out to be 179.
For the compound `Cc1cc(-c2n[nH]c(=S)n2/N=C/C(Cl)=C/c2ccccc2)n[nH]1`, the outcome in assay [1], in assay [4] and in assay [6] was inactive. Further, in assay [2], the fluorescence, percent of control (lower = inhibition) turned out to be 33.9%. Further, the GTP binding, percent of control in assay [3] is 78.7%. This compound came in with a GTP binding signal, raw median fluorescence (lower = inhibition) (MCF (arbitrary fluorescence units)) in assay [5] of 229.
Consider `Cc1ccccc1NC(=O)CN1C(=O)S/C(=C\c2ccc(-c3cc(C(=O)O)ccc3C)o2)C1=O`, for which the result in assay [1], in assay [4] and in assay [6] was inactive. For the same compound, the fluorescence, percent of control (lower = inhibition) in assay [2] came to 30.5%. In addition, in assay [3], the GTP binding, percent of control was found to be 77.4%. This compound also registered a GTP binding signal, raw median fluorescence (lower = inhibition) (MCF (arbitrary fluorescence units)) in assay [5] of 258.
Take `O=S(=O)(Nc1cccc(-c2cn3cccnc3n2)c1)c1ccc(F)cc1`: the compound was classed as inactive in assay [1], in assay [4] and in assay [6]. For the same compound, in assay [2], the fluorescence, percent of control (lower = inhibition) turned out to be 36.5%. This compound also gave a GTP binding, percent of control in assay [3] of 46%. Also, the GTP binding signal, raw median fluorescence (lower = inhibition) (MCF (arbitrary fluorescence units)) in assay [5] came out at 0.
